Calls of active or inactive are those of the source. Unless noted, no rule for the calls is given here.
How the values were obtained:
[1] = tested on: XIP peptide (Xip251-270) binding; experiment: small-molecule binders of XIP peptide, primary screen, biochemical, small-molecule microarray, fluorescence 635/667 nm, 0.1 µg/mL protein (AID 1182); settings: fluorescent protein binding, 635 nm, higher = more signal, called active from +8 up or from −8 down
[2] = tested on: XIP peptide (Xip251-270); experiment: small-molecule binders of XIP peptide, primary screen, biochemical, small-molecule microarray, fluorescence 635/667 nm, 0.5 µg/mL protein (AID 1183); settings: small-molecule microarray binding, fluorescence 635 nm; higher = more signal
[3] = Plasmodium falciparum growth inhibition, primary screen, strain 3D7, DAPI fluorescence, 100 nL (AID 1184);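 also: parasites grown inside human red blood cells in medium with human serum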; settings: P. falciparum 3D7 growth, 3 d, higher = more signal
[4] = molecular target: Homeobox protein Hox-A13 (Mus musculus) (UniProt Q62424); experiment: inhibitors of HoxA13-DNA binding, primary screen, biochemical, fluorescence polarization, labeled oligonucleotide (AID 1185); settings: 15 min, higher = more signal, called active from +8 up or from −8 down
Homeobox protein Hox-A13 (Mus musculus), sequence (Q62424 whole entry, looked up): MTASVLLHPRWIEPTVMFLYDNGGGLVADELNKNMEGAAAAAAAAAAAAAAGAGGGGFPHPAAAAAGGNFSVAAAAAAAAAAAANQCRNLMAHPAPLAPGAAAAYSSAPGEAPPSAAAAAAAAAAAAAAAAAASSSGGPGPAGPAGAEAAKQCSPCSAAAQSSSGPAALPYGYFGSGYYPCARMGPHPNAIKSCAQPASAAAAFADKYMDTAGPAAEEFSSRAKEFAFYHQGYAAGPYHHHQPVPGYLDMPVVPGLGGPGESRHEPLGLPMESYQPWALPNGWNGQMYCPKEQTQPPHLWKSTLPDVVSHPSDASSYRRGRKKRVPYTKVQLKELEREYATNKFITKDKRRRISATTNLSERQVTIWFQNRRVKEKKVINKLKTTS

[5] = inhibitors of hydroxyurea-induced Chk1 phosphorylation, primary screen, imaging, HeLa, phospho-Chk1 antibody, percent positive cells (AID 1186); settings: hydroxyurea-induced phospho-Chk1 immunofluorescence imaging, higher = more signal
[6] = inhibitors of hydroxyurea-induced Chk1 phosphorylation, primary screen, imaging, HeLa, phospho-Chk1 nuclear intensity (AID 1187); settings: hydroxyurea-induced phospho-Chk1 immunofluorescence imaging, higher = more signal

Row | SMILES | composite z-score [1] | composite z-score [2] | z-score [3] | z-score [4] | z-score [5] | z-score [6]
1 | COc1ccc([Si](C)(C)[C@@H]2[C@@H](CC(=O)N3CCC[C@H]3CO)O[C@]3(C(=O)N(Cc4cccc(I)c4)c4ccccc43)[C@H]2C)cc1 | 0.302 (inactive) | 0.572 | -2.28 | -3.72 (inactive) | -0.198 (inactive) | -0.353 (inactive)
2 | CC(C)OC(=O)C=C1C[C@@H](c2cccc(Cl)c2)O[C@@H](c2cccc(Cl)c2)O1 | 0.262 (inactive) | -0.226 | -0.642 | -2.09 (inactive) | 0.193 (inactive) | -0.0046 (inactive)
3 | O[C@@H](Cc1ccccc1)[C@@H](/C=C/C1CC1)NCc1cccc(Cl)c1 | -0.58 (inactive) | -0.134 | -1.44 | 0.306 (inactive) | -0.303 (inactive) | -0.682 (inactive)
4 | CCCCCCc1nc(-c2ccc(-c3ccc(Cl)c(Cl)c3)o2)c(C)c2c1[Si](C(C)C)(C(C)C)OC2 | -0.376 (inactive) | 0.148 | -2.4 | -2.13 (inactive) | 0.394 (inactive) | 0.251 (inactive)
5 | O=C(NCCN1CCOCC1)[C@@H]1c2ccccc2C(=O)N(Cc2cc(C(F)(F)F)cc(C(F)(F)F)c2)[C@H]1c1ccc(CO)cc1 | 0.532 (inactive) | 0.304 | -1.27 | -4 (inactive) | -0.24 (inactive) | -0.268 (inactive)
6 | O=C1C2C=CC(C(O)c3cc(C(F)(F)F)cc(C(F)(F)F)c3)N(Nc3ccccc3)C2C(=O)N1c1ccccc1 (configuration not stated) | 0.926 (inactive) | 0.197 | 0.0018 | -2.82 (inactive) | 0.0811 (inactive) | -0.017 (inactive)
7 | Cc1c(NC(=O)/C(C#N)=C/c2cccc([N+](=O)[O-])c2)c(=O)n(-c2ccccc2)n1C | 0.92 (inactive) | 0.695 | -0.413 | -2.41 (inactive) | -0.782 (inactive) | -1.15 (inactive)
8 | CC(C)Cc1ccc(CN2CC[C@@H](N)C2)cc1 | 0.773 (inactive) | -0.0255 | -0.423 | -0.811 (inactive) | -0.939 (inactive) | -0.735 (inactive)
9 | COCCCNC(=O)[C@]1(Cc2ccccc2)N=C(c2ccc(OCCCO)cc2)O[C@@H]1c1ccccc1CN=[N+]=[N-] | 1.88 (inactive) | 0.711 | -2.33 | -3.2 (inactive) | -0.6 (inactive) | -0.537 (inactive)
10 | C=CC[C@]1(C(=O)N2CCOCC2)N=C(c2ccc(OCCCO)cc2)O[C@H]1c1ccccc1N=[N+]=[N-] | 0.821 (inactive) | 0.75 | -1.92 | -4.01 (inactive) | -0.528 (inactive) | -0.67 (inactive)
11 | C=C(/C(=C/C[C@H](OC(=O)c1ccncc1)c1ccc(OCCO)cc1)c1cc(C(=O)OC)ccc1OC)C(C)C | 0.249 (inactive) | 0.505 | -2.87 | -3.23 (inactive) | -0.962 (inactive) | -0.621 (inactive)
12 | C=C[C@H](C)[C@@H](OC(=O)Nc1ccc(SC)cc1)c1ccc(O)c2ccccc12 | 0.68 (inactive) | 0.248 | -0.127 | -4.35 (inactive) | 1.16 (inactive) | 0.893 (inactive)
13 | COCCOC(=O)N1C(=O)[C@@]2(c3cc(C#CC4=CCCCC4)ccc31)[C@H](C(N)=O)[C@H]1C(=O)O[C@H](c3ccccc3)[C@H](c3ccccc3)N1[C@@H]2c1ccc(O)cc1 | 1.79 (inactive) | 0.769 | 0.55 | -0.393 (inactive) | -0.371 (inactive) | -0.552 (inactive)
14 | CCOC(=O)[C@H]1C/C=C/C[C@H](C(=O)OCC)C(=O)O[C@H]2[C@@H](OC)O[C@H](CO)[C@@H](OC(=O)c3ccc(Br)cc3)[C@@H]2OC1=O | 0.146 (inactive) | -0.103 | -1.11 | -1.2 (inactive) | -0.0241 (inactive) | 0.237 (inactive)
15 | Cc1ccc(C2C3C(=O)CC4C(=O)N(c5ccccc5)C(=O)C4C3CN2S(=O)(=O)c2ccc(C)cc2)cc1 (configuration not stated) | 0.053 (inactive) | 0.785 | 0.395 | -3.61 (inactive) | 0.951 (inactive) | 1 (inactive)
16 | O=C(O)[C@@]1(CCS(=O)(=O)c2ccccc2)N=C(c2ccc(OCCCO)cc2)O[C@H]1c1ccccc1 | 1.15 (inactive) | 0.392 | -0.471 | -5.76 (inactive) | 0.0733 (inactive) | 0.0816 (inactive)
17 | CCCC=C(CCC)[C@@H](NS(=O)(=O)c1ccc(Cl)cc1)c1ccc(C(=O)OC)cc1 | -0.126 (inactive) | 0.536 | 0.198 | -1.43 (inactive) | 0.47 (inactive) | 0.175 (inactive)
